Only some compounds are listed: those with a hit (about 8.8% of all), similar ones and a draw of the others.
LMNA splice mod: qHTS Assay for Modulators of Lamin A Splicing; 200,000 compounds, 0.01% hits; Potency, µM (series often up to 46.1 µM), for inactives: top-dose ratio change, negative = inhibition, most hits filed as inhibitors; HeLa LMNA splicing GFP/RFP minigene ratio, 48 h; active means well fitted inhibition curve with a large enough effect in the signal ratio, with a control signal flat, not every such curve was filed as active; inconclusive means small, poorly fitted or top-dose-only effect, or effect the other way, or a change in a side signal; the % refers to the signal ratio; further: on the % scale 0 is the no-effect control and ±100 the full control effect
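S3 HeLa stable clones carrying a lamin A-EGFP splicing minigene plus DsRed2 were seeded at 600 cells/well in Opti-MEM with 2% FBS, pin-dosed and incubated 48 h at 37°C. Acumen cytometry (488 nm) gave the GFP/RFP total-intensity ratio.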
HTT ATP protect: qHTS Multiplex Assay to Identify Dual Action Probes in a Cell Model of Huntington: Cytoprotection (ATP); PC12 HTT-Q103 induced, cytoprotection, ATP luminescence, 40 h; Potency, µM (doses to about 56.4 µM), for the others: cytoprotection (ATP increase), usual class: activators; 230,000 compounds, 0.14% hits; AID 1471, 2008; further: % of control where 0% means no effect; nearly all actives have a fitted effect of over 45% in size
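Compounds were screened for protection of PC12 cells against cell death after tebufenozide induction (100 nM final) of mutant Huntingtin exon 1 (Q103) fused to GFP.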
ALDH1A1 block: qHTS Assay for Inhibitors of Aldehyde Dehydrogenase 1 (ALDH1A1). Aldehyde dehydrogenase 1A1 (Homo sapiens), P00352. Purified ALDH1A1, NADH fluorescence, propionaldehyde substrate. Potency, µM (doses to about 75.3 µM), for inactives: top-dose activity, negative = inhibition, most hits filed as inhibitors. 220,000 compounds, 7.3% hits; active means well fitted inhibition curve with a large enough effect, not every such curve was filed as active; inconclusive means small, poorly fitted or top-dose-only effect, or another doubt; inactive means no such curve, though single readings can be large or run the other way;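 further: plate controls were no enzyme wells and a reference inhibitor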
Target sequence (P00352 whole entry, looked up): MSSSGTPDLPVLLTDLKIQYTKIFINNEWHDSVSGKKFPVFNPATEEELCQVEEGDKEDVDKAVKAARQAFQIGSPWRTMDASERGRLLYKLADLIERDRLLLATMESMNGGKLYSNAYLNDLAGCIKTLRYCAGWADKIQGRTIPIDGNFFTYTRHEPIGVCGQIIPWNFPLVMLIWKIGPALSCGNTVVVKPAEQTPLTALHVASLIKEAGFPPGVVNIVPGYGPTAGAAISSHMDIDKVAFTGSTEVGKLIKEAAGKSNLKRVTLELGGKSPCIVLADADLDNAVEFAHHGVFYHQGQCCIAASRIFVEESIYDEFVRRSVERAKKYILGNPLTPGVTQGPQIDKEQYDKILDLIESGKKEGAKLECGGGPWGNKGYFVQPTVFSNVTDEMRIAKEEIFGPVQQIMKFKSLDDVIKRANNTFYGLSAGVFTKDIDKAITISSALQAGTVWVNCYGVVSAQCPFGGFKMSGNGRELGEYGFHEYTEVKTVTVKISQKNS
HTT aggregate: qHTS Multiplex Assay to Identify Dual Action Probes in a Cell Model of Huntington: Aggregate Formation (GFP); PC12 HttQ103-GFP aggregates, Acumen cytometry, 40 h; Potency, µM (titrated, usually from 46.1 µM), without a hit: at the top dose activity change, negative = inhibition, usual class: inhibitors; 220,000 compounds, 1.1% hits; AID 1688, 2009; further: on the % scale 0 is the no-effect control and ±100 the full control effect; nearly all actives have a fitted effect of over 60% in size
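PC12 cells with ecdysone-inducible HTT exon1 Q103-GFP, induced by 100 nM tebufenozide, given compounds in a concentration series. GFP aggregates (1–25 um, 6 SD above background) counted in lysates by laser-scanning cytometry, 488 nm excitation.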
HPGD inh: qHTS Assay for Inhibitors of HPGD (15-Hydroxyprostaglandin Dehydrogenase); AID 894, 2007; 15-hydroxyprostaglandin dehydrogenase [NAD(+)] (Homo sapiens), P15428; purified HPGD, NADH fluorescence kinetic, PGE2 substrate; 150,000 compounds, 4.3% hits; Potency, µM, inactives show at the highest dose activity change, negative = inhibition, hits mostly inhibitors; active means well fitted inhibition curve with a large enough effect, not every such curve was filed as active; inconclusive means small, poorly fitted or top-dose-only effect, or another doubt; inactive means no such curve, though single readings can be large or run the other way; further: on the % scale 0 is the no-effect control and ±100 the full control effect
Target sequence (P15428 whole entry, looked up): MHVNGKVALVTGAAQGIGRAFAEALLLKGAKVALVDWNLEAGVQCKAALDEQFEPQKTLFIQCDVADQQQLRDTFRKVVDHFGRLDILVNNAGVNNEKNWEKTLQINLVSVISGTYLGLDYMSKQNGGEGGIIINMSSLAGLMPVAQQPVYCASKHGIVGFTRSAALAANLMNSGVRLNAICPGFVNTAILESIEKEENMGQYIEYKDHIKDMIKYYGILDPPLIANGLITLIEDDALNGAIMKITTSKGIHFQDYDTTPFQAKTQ
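NADH formation kinetics: reaction with 30 uM PGE2 and 1 mM NAD+ (final), 20 nM enzyme, Tris-HCl pH 8 with Tween 20, after 15 min compound preincubation at room temperature. Fluorescence change, last versus first of five reads.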
An asterisk follows results filed as active; [ ] = dose if it differs, or a comment. Unless noted, the call rests on the fitted dose curve; in most records, active means well fitted curve in the direction sought with a large enough effect; inconclusive means small, poorly fitted or top-dose-only effect, or another doubt; inactive means no such curve, though single readings can be large; an effect the other way counts as inactive or inconclusive. Potency means the concentration at half of the fitted maximal effect.

Results for O=[N+]([O-])c1cccc(-c2ccc(/C=N/n3c(-c4ccccc4)n[nH]c3=S)o2)c1 ?
LMNA splice mod: -4%; HTT ATP protect: -9%[10 µM]; ALDH1A1 block: 0%; HTT aggregate: inconclusive; HPGD inh: inconclusive

What do the screens show for `Cc1ccc(Cn2nc(C)c(/C=N/NC(=O)c3cccnc3)c2C)cc1`?
HTT ATP protect: -7%; ALDH1A1 block: -2%; HTT aggregate: 7%

Results for Nc1nnn(CC(=O)N/N=C/C=C/c2ccccc2)n1 ?
HTT ATP protect: 1%[10 µM]; HTT aggregate: -3%[9.22 µM]

Results for CC(=O)OC1CC2C(C)(C)C(O)CC[C@@]2(C)C2CC[C@@]3(C)C(c4ccoc4)OC(=O)C4OC43[C@]12C (some centres not stated) ?
LMNA splice mod: inconclusive; ALDH1A1 block: 7%; HPGD inh: -5%

How did O=C(Nc1ccc(Nc2ccccc2)cc1)C(Cl)Cl do in these assays?
LMNA splice mod: -24%; HTT ATP protect: 28%[10 µM]; ALDH1A1 block: 13µM*; HTT aggregate: inconclusive; HPGD inh: 22µM*

What do the screens show for `CCN(CC)S(=O)(=O)c1ccc(OCC(=O)NC2CCS(=O)(=O)C2)c([N+](=O)[O-])c1` (configuration not stated)?
LMNA splice mod: -9%[46 µM]; HTT ATP protect: -23%; ALDH1A1 block: 14µM*; HTT aggregate: 10%

How did Cc1c(NC(=O)C2CCCNC2=O)c(=O)n(-c2ccccc2)n1C (configuration not stated) do in these assays?
LMNA splice mod: -3%; HTT ATP protect: -3%; ALDH1A1 block: -21%; HTT aggregate: 6%; HPGD inh: -10%

How did COc1ccc(C(=O)N2CCC(C(=O)Nc3ccccc3OC)CC2)cc1 do in these assays?
LMNA splice mod: -3%; HTT ATP protect: 5%[10 µM]; ALDH1A1 block: 0%; HTT aggregate: -16%; HPGD inh: -4%

Results for Cc1ccc(Nc2c(-c3ccccn3)nc3ccc(C)cn23)cc1 ?
HTT ATP protect: -44%[10 µM]; ALDH1A1 block: -6%; HTT aggregate: 11µM*

How did COc1ccc(C2NC(=O)NC(O)(C(F)(F)F)C2C(=O)c2ccccc2)cc1OC (configuration not stated) do in these assays?
LMNA splice mod: 4%; HTT ATP protect: -7%; ALDH1A1 block: 32µM*; HTT aggregate: -12%; HPGD inh: -5%

How did Cc1nnc2c3ccccc3c(-c3cccs3)nn12 do in these assays?
LMNA splice mod: 7.9µM*; HTT ATP protect: -34%; ALDH1A1 block: 9%; HTT aggregate: 3%

How did Cc1ccc(NC(=O)CNc2ccc(OC(C)C)cc2)c(C)c1 do in these assays?
LMNA splice mod: -15%; HTT ATP protect: -4%[10 µM]; ALDH1A1 block: 4.5µM*; HTT aggregate: 3%; HPGD inh: -10%

Results for COc1ccc(CNC(=O)COC(=O)c2ccccn2)cc1 ?
LMNA splice mod: 3%[46 µM]; HTT ATP protect: -4%; ALDH1A1 block: 25µM*; HTT aggregate: -1%

What do the screens show for `Cc1ccccc1C(=O)NNC(=S)NC(=O)c1ccccc1`?
LMNA splice mod: inconclusive; ALDH1A1 block: 14µM*; HTT aggregate: -23%; HPGD inh: -22%

How did CCOCC(=O)Nc1ccc(S(=O)(=O)N2CCOCC2)cc1 do in these assays?
LMNA splice mod: -10%; HTT ATP protect: 11%[10 µM]; ALDH1A1 block: 10µM*; HTT aggregate: -1%; HPGD inh: -1%

How did O=C1c2oc3ccccc3c(=O)c2C(c2cccnc2)N1Cc1ccco1 (configuration not stated) do in these assays?
LMNA splice mod: 4%; HTT ATP protect: 7%[1.9 µM]; ALDH1A1 block: 14µM*; HTT aggregate: 3%; HPGD inh: -1%

What do the screens show for `CN(C)S(=O)(=O)c1ccc(/C(O)=C2/C(=O)C(=O)N(CCN3CCCCC3)C2c2cccnc2)cc1` (configuration not stated)?
ALDH1A1 block: 22µM*; HPGD inh: -9%

How did CC(C)OC(=O)CSc1nnc(-c2cccnc2)n1N do in these assays?
LMNA splice mod: -6%; HTT ATP protect: 7%[0.074 µM]; ALDH1A1 block: 9%; HTT aggregate: 19%; HPGD inh: -12%

Results for Cc1ccc(N(C)C(=O)c2ccc3c(Cl)c4c(nc3c2)CCC4)cc1C ?
LMNA splice mod: inconclusive; ALDH1A1 block: inconclusive; HTT aggregate: -5%; HPGD inh: -20%

How did Cc1ccccc1OCC(=O)N(CC(C)C)c1c(N)n(CC(C)C)c(=O)[nH]c1=O do in these assays?
HTT ATP protect: 10%[10 µM]; ALDH1A1 block: -4%; HTT aggregate: 0%[9.22 µM]

How did O=C(NC1CCN(Cc2ccccc2)C1)c1ccc(Cc2nc3ccccc3[nH]2)cc1 (configuration not stated) do in these assays?
ALDH1A1 block: 3%; HPGD inh: -5%

How did O=C1c2cccc3cccc(c23)C(=O)N1CC1CCCO1 (configuration not stated) do in these assays?
LMNA splice mod: 9%[46 µM]; HTT ATP protect: -21%; ALDH1A1 block: inconclusive; HTT aggregate: -13%

How did Cc1ccc(C(C(=O)NC(C)(C)C)N(Cc2ccco2)C(=O)Cn2nnc(-c3cccs3)n2)cc1 (configuration not stated) do in these assays?
LMNA splice mod: -4%; HTT ATP protect: 15%[1.9 µM]; ALDH1A1 block: 3%; HTT aggregate: 0%; HPGD inh: -1%

How did O=C(c1ccco1)[C@@H]1[C@@H]2C(=O)N(c3ccc(F)cc3)C(=O)[C@@H]2C2c3ccccc3C=CN21 (some centres not stated) do in these assays?
LMNA splice mod: 2%; HTT ATP protect: -3%; ALDH1A1 block: 13µM*; HTT aggregate: 17%; HPGD inh: 32µM*

How did CC(C)CNC(=O)c1ccc(Cl)c(Cl)c1 do in these assays?
LMNA splice mod: -2%; HTT ATP protect: -13%; ALDH1A1 block: 11%; HTT aggregate: -6%; HPGD inh: 22µM*

What do the screens show for `CCC1(c2ccc(Cl)cc2)NC(=S)N(c2ccccc2)N1` (configuration not stated)?
LMNA splice mod: -6%; HTT ATP protect: 3%[10 µM]; ALDH1A1 block: 13µM*; HTT aggregate: 0%; HPGD inh: -17%

Results for CCOCCCNC(=O)c1cn(CC(C)C)c(=O)c2cc(OC)c(OC)cc12 ?
LMNA splice mod: -14%; HTT ATP protect: 9%[10 µM]; ALDH1A1 block: 20µM*; HTT aggregate: 10%; HPGD inh: -17%

Results for O=C(Nc1ccc(Cl)cc1)OCc1cc(-c2ccccc2Cl)on1 ?
LMNA splice mod: -6%; HTT ATP protect: -13%; ALDH1A1 block: 4µM*; HTT aggregate: -2%; HPGD inh: -4%

What do the screens show for `O=C(NC(=S)Nc1nc(-c2ccccc2)cs1)c1cccnc1`?
HTT ATP protect: -51%; ALDH1A1 block: 8.9µM*; HTT aggregate: -2%

Results for CC(=O)COc1cc(C)cc2oc(=O)cc(-c3ccccc3)c12 ?
LMNA splice mod: 7%[46 µM]; HTT ATP protect: -32%[1.9 µM]; ALDH1A1 block: 2.2µM*; HTT aggregate: -5%[9.22 µM]

Results for CC(=O)c1ccccc1NC(=O)Cn1c(=O)cnc2ccccc21 ?
LMNA splice mod: inconclusive; HTT ATP protect: 15%[10 µM]; ALDH1A1 block: 1.8µM*; HTT aggregate: 15%; HPGD inh: -14%

Source: PubChem BioAssay
